Bioassay records (PubChem BioAssay)
Hits are enriched below; roughly 2.9% of the tested compounds scored in any of these assays.
RAM network inh: yeast RAM network inhibition. S. cerevisiae dse1pr::URA3 reporter, 5-FOA growth OD615, 2 d; analog-sensitive cbk1-as2 kinase mutant strain. inhibition, % at 50 µM. AID 868. actives 1.8% (n = 190,000);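 active = inhibition above a set limit, 3 SD over mean compound inhibition, cut at about 8.4% in these data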;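 also: 0% = DMSO-only wells with no growth and 100% = 10 µM 1-NA-PP1 full growth; inhibition rescues growth on 5-FOA so higher OD means more RAM inhibition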
EP2 modulator: EP2 receptor (human) modulation; P43116; EP2-expressing cells, cAMP HTRF FRET, PGE2 co-stimulation; induction, % at 25 µM; actives 0.83% (n = 260,000);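 active = compounds whose cAMP rise, as percent of the full-agonist control response, exceeds 60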;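 also: rat C6 glioma line stably carrying human EP2 under a CMV promoter; the protocol text gives 20 µM as final concentration; 100% = response of wells given 1 µM PGE2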
Target sequence (P43116 whole entry, looked up): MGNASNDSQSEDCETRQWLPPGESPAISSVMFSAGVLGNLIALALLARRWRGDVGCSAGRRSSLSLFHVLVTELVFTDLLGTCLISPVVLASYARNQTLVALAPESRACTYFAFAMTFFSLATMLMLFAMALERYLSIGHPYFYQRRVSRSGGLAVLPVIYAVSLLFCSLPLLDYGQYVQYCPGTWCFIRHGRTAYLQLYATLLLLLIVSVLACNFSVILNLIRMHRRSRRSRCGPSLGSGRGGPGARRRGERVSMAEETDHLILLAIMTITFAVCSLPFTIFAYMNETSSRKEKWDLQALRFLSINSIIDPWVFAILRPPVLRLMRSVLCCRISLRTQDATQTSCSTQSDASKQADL
EP2 antag: EP2 receptor (human) inhibition. AID 1422. C6 glioma cells expressing human EP2, cAMP TR-FRET; cells stimulated with saturating PGE2. inhibition, % at 25 µM. actives 0.52% (n = 260,000). P43116;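 active = percent inhibition above 40 after rounding to a whole number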;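 also: rat C6 glioma host cells with rolipram phosphodiesterase inhibitor present; the protocol text gives 20 µM as final concentration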
Rev-erbA mod: modulates human Rev-erb alpha binding to DNA | P20393 | Rev-erbα–FITC-DNA binding, fluorescence polarization, 90 min | activity, % at 10 µM | actives 0.79% (n = 370,000);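 active = activity above about 14%, limit read from the data; passing the limit was not always enough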;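 also: 0% = DMSO wells with 35 nM protein and 100% = DMSO wells with 750 nM protein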
PG9 binder: PG9 antibody binding by small molecule; TR-FRET gp120-PG9 antibody binding; inhibition, % at 6.7 µM; actives 0.43% (n = 360,000); AID 624416; in the data active = inhibition above about 8.5%
SKN-1 inh: inhibitors of C. elegans SKN-1. AID 624304. inhibition, % at 21.8 µM. C. elegans VP596 Pgst-4::GFP/RFP ratio, acrylamide-induced, 24 h. actives 0.49% (n = 360,000);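 active = interference check ratio from 0.5 to 1.5 plus GFP to RFP signal ratio inhibition reaching or exceeding a fixed threshold, cut at about 30% in these data, passing the limit was not always enough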
An asterisk follows results filed as active; / = no result shown; ! = repeats disagree.

SMILES	RAM network inh	EP2 modulator	EP2 antag	Rev-erbA mod	PG9 binder	SKN-1 inh
CNC(=S)N(Cc1ccco1)Cc1cc2c(C)cc(C)cc2[nH]c1=O	/	-21.8	12.8	/	/	/
O=C(CSc1nnc(COc2ccccc2)o1)c1ccccc1	5.7	-4.3	2.9	-0.3	0.3	-19.8
CN(C)CCCO[C@@H]1[C@H]2OC(C)(C)O[C@H]2O[C@@H]1[C@H](O)CO	/	/	/	1.3	-2.5	43.6*
CCOC(=O)c1ccccc1NC(=O)CSc1nc2ccccc2o1	3.6	61.2*	4.5	2.7	0.3	-11.1
CC1(C)CC(Nc2ccc(Nc3ccccc3)cc2)CC(C)(C)N1	/	-56.7	59.6*!	0.8	-16.0	-7.3
O=C(NCCNCCO)c1c(O)c2ccccc2[nH]c1=O	/	-12.9	9.2	/	/	/
FCCCOc1ccc(-c2nccc(-c3ccc(Cl)cc3)n2)cc1	8.8*	15.4	9.7	2.5	-0.7	15.7
CO/N=C/C(=N\Nc1ccc(C)cc1)C(=O)c1ccc(OC)cc1	10.0*	48.8	16.0	6.9	0.4	-14.4
CC(O)c1cccc(NC(=O)c2cc3n(n2)C(C(F)(F)F)CC(c2ccco2)N3)c1 (configuration not stated)	/	-64.3	7.0	/	/	/
Cc1[nH]n(-c2ncc(-c3ccccc3)s2)c(=O)c1C(c1ccc(Br)cc1)C(C#N)C#N (configuration not stated)	10.8*	-62.3	16.1	-6.7	-2.8	-5.7
C(/C=C/c1ccco1)=N/N1CCN(c2ccccc2)CC1	2.4	1.2	15.0	-2.5	0.4	59.4*
CN(C)c1ccc(/C=C/C=C2/SC(=S)N(c3ccccc3)C2=O)cc1	11.4*	-9.8	24.1	0.6	-1.7	57.9
O=c1c(Cl)c(NCc2ccco2)cnn1Cc1ccccc1	/	46.4	7.7	/	/	/
CN1/C(=C/C(=O)CSc2ccccc2C(=O)O)C(C)(C)c2ccccc21	/	-33.2	8.9	-3.7	0.2	35.7*
CCC1Oc2nc3ccccc3cc2CN(Cc2cccs2)C1=O (configuration not stated)	/	-12.2	1.9	/	/	/
COC(=O)c1ccc(-n2nnnc2SCc2ccccc2OC)cc1	9.6*	-37.7	19.7	-1.1	-2.7	-7.9
COc1ccccc1N(C(=O)c1snc(C(N)=O)c1N)C(C(=O)NC1CCCCC1)c1cccc(OC)c1OC (configuration not stated)	/	/	/	5.4	-1.5	12.7
CCN(CC(=O)NCc1ccc(F)cc1)Cc1nc2cc(Cl)ccc2c(=O)[nH]1	1.8	-12.8	9.5	0.3	1.1	64.6*
COc1ccc(/C=C(/NC(=O)c2ccc(OC)c(OC)c2)C(=O)NCCc2c[nH]c3ccccc23)cc1	2.8	0.6	10.2	0.8	-2.5	2.9
O=C(COc1ccccc1Cl)NCc1ccccc1	/	/	/	-6.0	2.3	-4.9
Cc1ccc(S(=O)(=O)NCC(=O)OCC(=O)N2N=C(c3ccc(Cl)cc3)CC2c2ccco2)cc1C (configuration not stated)	6.9	55.6	15.3	-1.9	1.5	14.1
O=C(CC1CCCCC1)N1CCC[C@@H]1Cn1nc(-c2ccc3c(c2)OCO3)ccc1=O	/	-19.1	/	/	/	/
C=CCSc1ncc(-c2ccccc2)cn1	-0.4	4.6	8.6	3.1	-2.6	73.0*
Cc1[nH]c2ccccc2c1C(=O)CSc1ccccc1	7.8	-14.5	15.2	3.1	-3.1	1.7
COc1ccc2cc(CN(CCO)C(=S)NCc3ccco3)c(=O)[nH]c2c1	/	-29.0	9.5	/	/	/
SMILES	RAM network inh	EP2 modulator	EP2 antag	Rev-erbA mod	PG9 binder	SKN-1 inh
C/C(=N\OC(=O)NC1CCCCC1)c1sc(-c2ccccc2)nc1C	10.5*	-24.9	7.8	-2.5	-3.4	6.0
Clc1ccccc1-c1ncnc2ccc(Br)cc12	-0.8	63.8*!	17.5	9.7	2.0	21.5
O=C(CCn1c(=O)c2sccc2n(CC(=O)OCc2ccccc2)c1=O)NCc1ccccc1	11.3*	3.3	14.9	5.7	-2.9	-3.2
CCN(CC)CCN(Cc1cc2cc(OC)ccc2[nH]c1=O)C(=S)NC1CCCCC1	/	-57.5	23.4	/	/	/
O=C1NC2=C(C(=O)N(CC3CCCO3)C2)C(c2cccc(F)c2)N1 (configuration not stated)	/	-7.4	7.5	/	/	/
S=C(Nc1ccc(Oc2ccccc2)cc1)NC1CCCCCC1	10.5*	-22.3	6.5	-0.1	-0.3	-13.8
COc1ccc2c(c1)c(/C=N/Nc1nc3ccccc3[nH]1)c(C)n2C	/	-34.1	48.7*	-6.8	-5.5	18.1
CCC(c1nnnn1CCc1ccc(OC)c(OC)c1)N1CCN(c2ccccc2)CC1 (configuration not stated)	/	-25.1	10.7	/	/	/
